The target in assay [1] is Cellular tumor antigen p53 (Homo sapiens) (UniProt P04637). Nature of the assay: Primary qHTS for small molecule compounds that upregulate eGFP-tagged delta133p53alpha (in N-terminal) cells. (AID 2060322).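 Also: series mostly up to about 56 µM; 0% = DMSO vehicle and 100% = reference activator; nearly all actives have a fitted effect of over 75% in size.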 The following applies: NCI-H358 eGFP-delta133p53alpha fluorescence, 24 h; activation: stronger effect = higher value. In short, it runs like this: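 NCI-H358 cells pre-induced 24 h with 10 ng/ml doxycycline to express N-terminal eGFP-delta133p53alpha, then dosed 24 h at 37C without doxycycline; fixed, Hoechst-stained, GFP intensity by laser scanning cytometry, normalized to DMSO (0%) and 57.5 uM 5-azacytidine (100%).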
Sequence of Cellular tumor antigen p53 (Homo sapiens) (P04637 whole entry, looked up): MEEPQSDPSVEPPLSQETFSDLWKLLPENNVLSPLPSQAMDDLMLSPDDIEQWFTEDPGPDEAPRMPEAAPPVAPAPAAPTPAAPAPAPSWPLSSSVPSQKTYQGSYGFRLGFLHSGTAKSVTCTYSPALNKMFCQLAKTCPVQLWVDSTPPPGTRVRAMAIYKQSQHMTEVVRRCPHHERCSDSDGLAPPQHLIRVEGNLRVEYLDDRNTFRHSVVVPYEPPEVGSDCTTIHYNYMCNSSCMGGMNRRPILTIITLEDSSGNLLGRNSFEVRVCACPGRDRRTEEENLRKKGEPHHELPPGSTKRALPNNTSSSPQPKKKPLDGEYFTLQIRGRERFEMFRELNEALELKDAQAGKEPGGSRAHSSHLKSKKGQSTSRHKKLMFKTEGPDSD
In general terms: Quantitative high-throughput screening tests each substance at several concentrations.

Assay [2] shares this target. Description: Primary qHTS for small molecule compounds that upregulate eGFP-tagged delta133p53alpha (in C-terminal) cells. (AID 2060324).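 Also: 0% = DMSO wells and 100% = 57.5 µM 5-azacytidine.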 In short, it runs like this:
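NCI-H358 cells with doxycycline-inducible D133p53a-eGFP (C-terminal tag), pre-induced 24 h with 100 ng/ml doxycycline, plated 800/well in doxycycline-free medium and treated 24 h at 37 °C with compound titrations. Cells were then fixed and Hoechst-stained, and GFP intensity was read by laser scanning cytometry.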

Assay [3] addresses Aldehyde dehydrogenase, mitochondrial (Homo sapiens) (UniProt P05091). Nature of the assay: qHTS for Inhibitors of the Aldehyde Dehydrogenase Family (ALDH2) Validation screens (AID 2061302; active = well fitted inhibition curve with a large enough effect; title and protocol of this record describe different tests;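 also: plate controls were DMSO vehicle for no effect and maximal DPI positive control response for full effect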).
Assay [4] addresses Retinaldehyde dehydrogenase 3 (Homo sapiens) (UniProt P47895). Nature of the assay: qHTS for Inhibitors of the Aldehyde Dehydrogenase Family (ALDH1A3) Validation screen (AID 2061312). Also: % is scaled to controls: 0 for no effect and ±100 for the full control effect; nearly all actives have a fitted effect of over 45% in size.
Assay [5] in a line: BET inhibitor-based combinations targeting novel dependencies in MECOM-rearranged (r) AML: SET-2 cell line (AID 2202231). Also: nearly all actives have a fitted effect of over 35% in size. Also: potency is read from the fitted curve at half-maximal effect.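 As to viability: plate controls were DMSO treated cells for no effect and wells without cells for full effect.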 As to conditions: SET-2 AML cells viability, CellTiter-Glo luminescence, 48 h; viability: stronger effect = lower value, concentration not given here. In short, it runs like this:
(§1)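 Here, 11-point titrations of each agent were applied to 500 seeded cells and incubated 48 hr; CellTiter-Glo signal, scaled against DMSO and empty wells, was integrated as AUC, then Z-scored within the individual line.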
(In general: ATP-based viability assays read luminescence as a measure of living cells.)

Assay [6] in a line: BET inhibitor-based combinations targeting novel dependencies in MECOM-rearranged (r) AML: OCI-AML3 cell line (AID 2202232). Also: nearly all actives have a fitted effect of over 35% in size. Also: potency is read from the fitted curve at half-maximal effect. The following applies: Potency: OCI-AML3 viability. In short, it runs like this: as §1
Assay [7] is described as follows: BET inhibitor-based combinations targeting novel dependencies in MECOM-rearranged (r) AML: MV-4-11 cell line (AID 2202233). Also: nearly all actives have a fitted effect of over 45% in size. Also: potency is read from the fitted curve at half-maximal effect. In short, it runs like this:
(§2)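 Normalized to DMSO and empty-well controls, the luminescence data from CellTiter-Glo after 48 hr drug exposure were fitted across 11 concentrations. Reported metrics are area under the dose-response curve and its Z-transformed form.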

Assay [8] is described as follows: BET inhibitor-based combinations targeting novel dependencies in MECOM-rearranged (r) AML: HNT-34 cell line (AID 2202234).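 Also: plate controls were vehicle wells for no effect and cell-free wells for full effect; nearly all actives have a fitted effect of over 35% in size.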 In short, it runs like this: as §2
Assay [9] can be described thus: BET inhibitor-based combinations targeting novel dependencies in MECOM-rearranged (r) AML: UCSD-AML1 cell line (AID 2202235).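 Also: series mostly up to about 46 µM; plate controls were DMSO vehicle wells for no effect and blank wells for full effect; nearly all actives have a fitted effect of over 40% in size.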 The procedure, abridged: as §2
A short description of assay [10]: BET inhibitor-based combinations targeting novel dependencies in MECOM-rearranged (r) AML: AML-194 cell line (AID 2202237;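 also: plate controls were vehicle wells for no effect and wells without cells for full effect; nearly all actives have a fitted effect of over 40% in size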). The procedure, abridged:
as §1

Assay [11] can be described thus: BET inhibitor-based combinations targeting novel dependencies in MECOM-rearranged (r) AML: AML-191 cell line (AID 2202236; also: nearly all actives have a fitted effect of over 35% in size; also: potency is read from the fitted curve at half-maximal effect). The procedure, abridged: as §1

Several values for one entry are separate records, joined by “and”; a condition that tells them apart may be missing. Equal values may be shown once. Records with an inconclusive call do not appear. Values without a mark were called inactive. Activity calls are given as the source filed them. Unless noted, calls follow the shape of the dose curve; as a rule, active = well fitted curve in the direction sought with a large enough effect; inconclusive = small, poorly fitted or top-dose-only effect, or another doubt; inactive = no such curve, though single readings can be large; an effect the other way counts as inactive or inconclusive.

As for `CC(C)NCC(O)c1ccc(NS(C)(=O)=O)cc1` (stereo not given), the activation in [1] was -72.6%. The Potency entry in assay [2], in [3], in assay [4], in [6], in assay [7] and in [8] was “inactive” in each case. In addition, the Potency entry in [9] and in assay [10] was “inactive” throughout. In addition, the viability in assay [5] was 116%.
As for `CC(C)NCC(O)COc1ccc(CCOCC2CC2)cc1` (stereo not given), the activation in assay [1] is -6.83% and 29.3% and -23.2%. Moreover, the Potency entry in [2], in assay [3], in assay [4], in assay [6], in assay [7] and in assay [9] was “inactive” in each case. The Potency entry in assay [11] and in [10] was “inactive” in each case. Besides, in [5], the viability is 115%.
Regarding `CCCCS(=N)(=O)CCC(N)C(=O)O` (stereo not given), the activation in [1] was -49.8%. The Potency result in assay [2], in [3], in assay [4], in assay [8], in [9] and in assay [11] was “inactive” throughout. In assay [10], the Potency result was “inactive”. Moreover, in assay [5], the viability is 120%. Moreover, the Potency in assay [6] is 9.59 µM (active); in [7], 21.5 µM (active).
`CC(C)C[C@H](NC(=O)[C@@H](O)[C@H](N)Cc1ccccc1)C(=O)O`: the activation in assay [1] was -10.8%. In addition, the Potency result in [2], in assay [3], in assay [4], in [6], in [7] and in assay [8] was “inactive” each time. Further, the Potency entry in [9], in assay [11] and in assay [10] was “inactive” in each case. Also, the viability in assay [5] was 104%.
Regarding `O=C1CCC(N2C(=O)c3ccccc3C2=O)C(=O)N1` (stereo not given), in assay [1], the activation was -0.565% and -9.78% and -7.37%. For the same molecule, the Potency result in [2], in [3], in assay [4], in assay [6], in assay [7] and in assay [8] was “inactive” in each case. Moreover, the Potency entry in assay [9], in [11] and in [10] was “inactive” in each case. Further, in assay [5], the viability was 112%.
Consider `NCCS(=O)(=O)O`, for which, in [1], the activation was -4.87% and 12%. The Potency result in assay [2], in assay [3], in assay [4], in assay [6], in assay [7] and in assay [8] was “inactive” in each case. Further, the Potency result in [9], in [11] and in assay [10] was “inactive” each time. Also, the viability in assay [5] was 125%.
Regarding `CN(CCOc1ccc(NS(C)(=O)=O)cc1)CCc1ccc(NS(C)(=O)=O)cc1`, the activation in assay [1] is -5.08% and 6.34% and 4.63%. In addition, the Potency entry in assay [2], in [3], in assay [4], in [6], in assay [7] and in assay [8] was “inactive” each time. Further, the Potency result in assay [9], in assay [11] and in assay [10] was “inactive” each time. Besides, the viability in assay [5] is 110%.
For `NC(=O)c1cnccn1`, the activation in assay [1] was -1.69% and -18.4% and -16.9%. Moreover, the Potency result in assay [2], in assay [3], in assay [4], in assay [6], in [7] and in assay [8] was “inactive” in each case. Moreover, the Potency result in [9], in assay [11] and in assay [10] was “inactive” in each case. For the same molecule, the viability in assay [5] was 105%.
`Nc1nc2c(ncn2COCCO)c(=O)[nH]1`: in assay [1], the activation is 6.69% and 13.1%. For the same molecule, the Potency entry in [2], in assay [3], in assay [4], in assay [6], in assay [7] and in [8] was “inactive” throughout. For the same molecule, the Potency result in assay [9], in assay [11] and in assay [10] was “inactive” in each case. Further, in [5], the viability was 125%.
For `Clc1ccccc1C(c1ccccc1)(c1ccccc1)n1ccnc1`, in assay [1], the activation is -9.6% and -24.2%. For the same molecule, the Potency entry in assay [2], in assay [3] and in assay [4] was “inactive” each time. Also, the Potency was 18.6 µM (active) in assay [5], 16.6 µM (active) in assay [6], 18.6 µM (active) in [7] and 23.5 µM (active) in assay [11].
With `CCCc1c(OCCCOc2ccc(OCC(=O)O)cc2)ccc(C(C)=O)c1O`, the activation in assay [1] was -13.9%. Also, the Potency entry in assay [2], in assay [3], in [4], in assay [6], in [7] and in assay [8] was “inactive” each time. Further, the Potency entry in [11] and in [10] was “inactive” in each case. Further, the viability in assay [5] is 119%.
With `O=C(O)C1CCCN(CCC=C(c2ccccc2)c2ccccc2)C1` (stereo not given), the activation in assay [1] is -10.3%. In addition, the Potency result in assay [2], in assay [3], in [4], in [6], in assay [7] and in assay [8] was “inactive” throughout. Moreover, the Potency result in [9], in assay [11] and in [10] was “inactive” in each case. In addition, the viability in assay [5] is 117%.
For `CCn1cc(C(=O)O)c(=O)c2cc(F)c(N3CCNC(C)C3)c(F)c21` (stereo not given), the activation in [1] was -0.837% and 16.4% and -15.6%. For the same molecule, the Potency entry in assay [2], in assay [3], in assay [4], in [6], in [7] and in [8] was “inactive” throughout. The Potency entry in assay [9], in [11] and in assay [10] was “inactive” throughout. Besides, the viability in assay [5] is 95.2%.
Regarding `CCCCNc1cc(C(=O)O)cc(S(N)(=O)=O)c1Oc1ccccc1`, in [1], the activation was 1.67% and 7.38% and -16.3%. For the same molecule, the Potency result in [2], in [3], in assay [4], in [6], in [7] and in assay [8] was “inactive” in each case. For the same molecule, the Potency result in assay [9], in assay [11] and in [10] was “inactive” each time. In addition, in assay [5], the viability is 115%.
Turning to `Cc1cnc(NC(=O)C2=C(O)c3ccccc3S(=O)(=O)N2C)s1`, the activation in [1] is -27.7% and -26.4% and -6.82%. For the same molecule, the Potency result in assay [2], in assay [3], in [4], in [6], in [7] and in assay [8] was “inactive” in each case. Also, the Potency entry in assay [9], in assay [11] and in assay [10] was “inactive” throughout. In addition, the viability in assay [5] is 110% and 107% and 111%.
As for `NC(=O)c1ccc2[nH]ccc2c1`, the activation in [1] is 3.04%. In addition, the Potency entry in [2], in assay [3], in assay [4], in [6], in assay [7] and in assay [8] was “inactive” each time. Besides, the Potency result in assay [9], in [11] and in assay [10] was “inactive” in each case. For the same molecule, the viability in [5] was 107%.

In general, viability refers to a read-out of living cells in per cent, often relative to untreated cells.
